Among the test systems are NCI-H23 lung; NCI-H322M lung; HOP-62 NSCLC; NCI-H460 lung; HOP-92 NSCLC; NCI-H522 lung; A549/ATCC NSCLC; 786-0 renal; COLO 205 colon.
Holding throughout (test): NCI-60 one-dose screen, 48 h (100 = growth as untreated, 0 = no growth, -100 = all killed)
Common to all, as to details: 10 µM unless noted

This is part of a sample that, as a whole, favours compounds with a hit. Of some 83,000 tested, about 20% had one in any assay.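 Growth was measured after 48 h exposure to one concentration of compound in 96-well plates. Values under 10 count as active.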 Values without a mark were called inactive. Calls of active or inactive are those of the source.

Consider `Oc1ccc(N=Cc2ccccc2O)cc1`, for which the growth in the test on NCI-H23 lung was 92.3%; in the test with NCI-H322M lung, 90.6%; with HOP-62 NSCLC, 93.6%; with NCI-H460 lung, 96.4%; in the test with HOP-92 NSCLC it was 75.3%; with NCI-H522 lung it was 81.3%. Moreover, the growth in the test on A549/ATCC NSCLC is 101%; with 786-0 renal, 93.4%.
Consider `CCCn1c(=O)[nH]c(N)c([C@H]2c3ccccc3Oc3[nH]c(=O)n(CCC)c(=O)c32)c1=O`, for which the growth in the test with NCI-H23 lung was 86.2%; in the test on NCI-H322M lung, 85.4%; with HOP-62 NSCLC it was 90.8%; in the test on NCI-H460 lung, 111%; in the test with HOP-92 NSCLC, 102%; in the test on NCI-H522 lung, 20.7%. Besides, the growth in the test with A549/ATCC NSCLC was 84.8%; in the test with 786-0 renal, 82.7%; in the test on COLO 205 colon, 86.4%.
Consider `C=C(C)C(=O)Nc1ccc(NC(C)C)cc1`, for which the growth in the test with NCI-H23 lung is 113%; with NCI-H322M lung, 150%; in the test on HOP-62 NSCLC it was 104%; with NCI-H460 lung, 139%; in the test with HOP-92 NSCLC, 143%; in the test on NCI-H522 lung, 159%. For the same compound, the results for the growth with A549/ATCC NSCLC and in the test on 786-0 renal were 112% and 96.8%, respectively.
In the case of `COc1ccc(C(=O)/C=C/c2cccnc2Nc2cc(OC)c(OC)c(OC)c2)cc1`, the growth is 59.2% with NCI-H23 lung; 80.5% in the test on NCI-H322M lung; 48% in the test on HOP-62 NSCLC; 5.28% (active) in the test with NCI-H460 lung; 49.3% in the test with HOP-92 NSCLC; 14.8% in the test on NCI-H522 lung. For the same compound, the growth was 23.6% in the test with A549/ATCC NSCLC, 39.2% in the test with 786-0 renal and 38.6% with COLO 205 colon.
`CCN1CCC2(CC1)NC(=O)c1c(c3ccc(Cl)c(Cl)c3n1C)C2C#N` (stereo not given): the growth is 70% in the test with NCI-H23 lung; 57% with NCI-H322M lung; 62% in the test with HOP-62 NSCLC; 54.6% in the test on NCI-H460 lung; 40.5% in the test on HOP-92 NSCLC; 61.5% in the test with NCI-H522 lung. Moreover, the growth with A549/ATCC NSCLC was 52.1%; with 786-0 renal it was 63.7%; in the test with COLO 205 colon, -31.4% (active).
Consider `O=C1c2ccccc2OC=C(c2ccccc2)N1CCCCNc1ccc(S(=O)(=O)Nc2ncccn2)cc1`, for which the growth in the test with NCI-H23 lung was 101%; in the test with NCI-H322M lung, 92.8%; in the test with HOP-62 NSCLC it was 90.1%; in the test with NCI-H460 lung, 103%; in the test on HOP-92 NSCLC, 75.8%; in the test on NCI-H522 lung, 82.9%. Also, the values for the growth in the test with A549/ATCC NSCLC, in the test with 786-0 renal and in the test with COLO 205 colon were 81.3%, 90.6% and 114%, respectively.
Take `O=C1NC(=S)NC(=O)C1CC(=O)n1c(-c2ccccc2)nc2ccccc21`: the growth with NCI-H23 lung was 97.2%; in the test on NCI-H322M lung, 94%; with HOP-62 NSCLC it was 79.9%; in the test on NCI-H460 lung, 101%; with HOP-92 NSCLC it was 108%; in the test with NCI-H522 lung, 96.9%. Also, the growth with A549/ATCC NSCLC is 97.7%; in the test with 786-0 renal, 104%; in the test with COLO 205 colon it was 111%.
For `CCN(CC)c1ccc(/C=N\NC(=O)/C=C/C=C/c2ccc3c(c2)OCO3)c(O)c1`, the growth in the test with NCI-H23 lung is 49.7%; in the test on NCI-H322M lung it was 31.2%; in the test on HOP-62 NSCLC it was 28.5%; in the test on NCI-H460 lung, 19.8%; in the test on HOP-92 NSCLC it was 48.4%; in the test with NCI-H522 lung it was 12.5%. The growth with A549/ATCC NSCLC is 53.3%; in the test with 786-0 renal, 47.2%; in the test on COLO 205 colon, 39.9%.
`COc1ccc(/C=C/c2nc(-c3n[nH]c(=O)n3-c3ccccc3)c3ccccc3n2)cc1`: the growth was 94.8% with NCI-H23 lung; 93.7% with NCI-H322M lung; 95.8% in the test with HOP-62 NSCLC; 100% in the test on NCI-H460 lung; 101% in the test on HOP-92 NSCLC; 85.6% with NCI-H522 lung. For the same compound, the growth in the test on A549/ATCC NSCLC was 99.9%; in the test on 786-0 renal, 94%; in the test with COLO 205 colon it was 105%.
With `COc1ccc(Nc2c3c4c(cccc4[nH]c2=O)C(=O)c2ccccc2-3)cc1`, the growth is 4.11% (active) in the test on NCI-H23 lung; 24.9% in the test with NCI-H322M lung; 28% in the test on HOP-62 NSCLC; -44.4% (active) in the test on NCI-H460 lung; 15.5% in the test with HOP-92 NSCLC; -20.4% (active) with NCI-H522 lung. For the same compound, the figures for the growth with A549/ATCC NSCLC, in the test on 786-0 renal and in the test with COLO 205 colon were 20.6%, 12.1% and -64.5% (active), respectively.
Take `COc1ccc(-c2nc3ccc(-c4nc5ccc(N6CCN(c7ccccc7)CC6)cc5[nH]4)cc3[nH]2)cc1OC`: the growth with NCI-H23 lung is -21.4% (active); with NCI-H322M lung, -2.95% (active); with HOP-62 NSCLC, 27%; in the test with NCI-H460 lung it was -6.7% (active); in the test on HOP-92 NSCLC it was 13.6%; in the test with NCI-H522 lung, -33% (active). For the same compound, the growth with A549/ATCC NSCLC is -56.2% (active); in the test on 786-0 renal, -79.8% (active); with COLO 205 colon, -70.9% (active).
Regarding `CCCOc1ccc2nc(NC(=O)OC)[nH]c2c1`, the growth was 21.9% with NCI-H23 lung; 49.9% in the test on NCI-H322M lung; 33.6% in the test with HOP-62 NSCLC; 3.52% (active) in the test on NCI-H460 lung; 37.9% with HOP-92 NSCLC; -32.7% (active) in the test with NCI-H522 lung. The results for the growth with A549/ATCC NSCLC, in the test on 786-0 renal and in the test on COLO 205 colon were 12.8%, 32.6% and 3.31% (active), respectively.
For the compound `CCCCn1c(-c2ccc(C(=O)O/N=C(\N)c3ccc4ccccc4c3)cc2)nc(-c2ccccc2)c1-c1ccccc1`, the growth in the test with NCI-H23 lung is 65%; in the test with NCI-H322M lung, 80.8%; with HOP-62 NSCLC, 91.5%; in the test with NCI-H460 lung, 26.3%; with HOP-92 NSCLC, 77.6%; in the test with NCI-H522 lung, 71.7%. For the same compound, the growth in the test with A549/ATCC NSCLC was 42%; in the test on 786-0 renal, 77.8%; in the test on COLO 205 colon it was 90.8%.
For `COc1cc2c(cc1OC)C(Sc1ccc(SC)cc1)c1c(nc(N)c(C#N)c1N)O2` (stereo not given), the growth in the test with NCI-H23 lung is -56.1% (active); in the test on NCI-H322M lung it was -86.9% (active); with HOP-62 NSCLC, -46.3% (active); in the test with NCI-H460 lung, -79% (active); in the test with HOP-92 NSCLC it was -23.7% (active); in the test with NCI-H522 lung it was -92.6% (active). Also, the growth with A549/ATCC NSCLC is -63.5% (active); with 786-0 renal it was -80.7% (active); in the test with COLO 205 colon it was -79% (active).
With `CCOC(=O)c1c(C)oc2ncnc(N3CCN(C(=S)Nc4ccccc4)CC3)c12`, the growth in the test on NCI-H23 lung was 90.8%; in the test with NCI-H322M lung, 92.3%; in the test with HOP-62 NSCLC it was 87.2%; with NCI-H460 lung it was 103%; in the test with HOP-92 NSCLC, 83.3%; in the test on NCI-H522 lung it was 80.9%. The growth is 92% with A549/ATCC NSCLC, 97.8% with 786-0 renal and 104% in the test on COLO 205 colon.
As to `Cn1cc(-c2nonc2-c2c[nH]c3ccc(F)cc23)c2cccnc21`, the growth was 80.7% in the test with NCI-H23 lung; 88.1% with NCI-H322M lung; 78.9% in the test on HOP-62 NSCLC; 93.9% in the test on NCI-H460 lung; 70.6% in the test with HOP-92 NSCLC; 70.2% with NCI-H522 lung. The results for the growth in the test on A549/ATCC NSCLC and with 786-0 renal were 80.4% and 98.1%, respectively.
Regarding `CC1=C[C@H]2c3c(c(O)c(O)c4oc5c(C)cccc5c(=O)c34)[C@H](c3cc(O)c(O)c4oc5c(C)cccc5c(=O)c34)[C@H]2C(C)(C)C1`, the growth with NCI-H23 lung is -15.2% (active); in the test with NCI-H322M lung, 21.5%; in the test on HOP-62 NSCLC it was 9.87% (active); with NCI-H460 lung, -44.3% (active); in the test on HOP-92 NSCLC it was 20.9%; in the test on NCI-H522 lung, 3.27% (active). For the same compound, the growth in the test on A549/ATCC NSCLC is 11.9%; in the test on 786-0 renal it was -3.44% (active); in the test on COLO 205 colon, 16.3%.
Turning to `O=C(O)c1ccc(NC(=O)c2ccc(-c3cccc([N+](=O)[O-])c3)o2)cc1`, the growth with NCI-H23 lung was 91.8%; in the test with NCI-H322M lung, 95%; in the test on HOP-62 NSCLC, 103%; in the test on NCI-H460 lung, 102%; with HOP-92 NSCLC, 98.6%; in the test on NCI-H522 lung, 94.5%. The growth in the test on A549/ATCC NSCLC was 101%; in the test on 786-0 renal, 105%; with COLO 205 colon, 107%.
Regarding `COc1cc2nc(N3CCCC3)nc(NCCc3ccccc3)c2cc1OC`, the growth with NCI-H23 lung was 59.5%; in the test with NCI-H322M lung, 75.2%; in the test on HOP-62 NSCLC, 68.5%; in the test with NCI-H460 lung, 10.1%; with HOP-92 NSCLC it was 74.6%; in the test with NCI-H522 lung it was 61.7%. Besides, the growth with A549/ATCC NSCLC was 18.5%; with 786-0 renal, 81.5%; in the test on COLO 205 colon, -84.8% (active).
With `CCCCCC(=O)Oc1ccc(/C(=C(\C)c2ccc(OC)cc2)c2ccc(OCCN3CCCCC3)cc2)cc1`, the growth in the test with NCI-H23 lung was 67.1%; in the test on NCI-H322M lung, 78.2%; in the test on HOP-62 NSCLC, 63.1%; in the test on NCI-H460 lung, 51.6%; with HOP-92 NSCLC it was 81.7%; with NCI-H522 lung, 74.6%. The growth in the test on A549/ATCC NSCLC was 53.2%; in the test with 786-0 renal, 46.8%; with COLO 205 colon it was -32.6% (active).
Turning to `C#CCOc1ccc2ncnc(NCc3cccc(NC(=O)CCl)c3)c2c1`, the growth is 36.6% [8.25 µM] with NCI-H23 lung; 82.3% [8.25 µM] in the test with NCI-H322M lung; 0.209% [8.25 µM] (active) in the test with HOP-62 NSCLC; 28.2% [8.25 µM] with NCI-H460 lung; 54.4% [8.25 µM] in the test on HOP-92 NSCLC; -62.8% [8.25 µM] (active) in the test with NCI-H522 lung. The growth in the test on A549/ATCC NSCLC is 50.4% [8.25 µM]; in the test with 786-0 renal, 39.2% [8.25 µM]; with COLO 205 colon, 54% [8.25 µM].
For the compound `Cc1cc(C)nc(SC2=C(Nc3cccc(Cl)c3)C(=O)N(Cc3ccccc3)C2=O)n1`, the growth with NCI-H23 lung is 82% [30 µM]; in the test on NCI-H322M lung, 88.8% [30 µM]; in the test with HOP-62 NSCLC, 90.3% [30 µM]; in the test on NCI-H460 lung, 62.5% [30 µM]; in the test with HOP-92 NSCLC, -7.47% [30 µM] (active); with NCI-H522 lung, 67.9% [30 µM]. Further, the growth in the test on A549/ATCC NSCLC was 26.4% [30 µM]; in the test on 786-0 renal it was 72.1% [30 µM]; with COLO 205 colon, 78.2% [30 µM].
